High-throughput results deposited in PubChem by National Center for Advancing Translational Sciences (NCATS).
The entries come from a sample that favours hits as a whole.
Pf Dd2 inh: blocks in vitro growth of P. falciparum Dd2; AID 1347417; P. falciparum Dd2 growth, SYBR Green, 72 h; Potency, µM (series often up to 28.9 µM), without a hit: at the highest dose activity, negative = inhibition, usual class: inhibitors; hit rate 4.3% among 120,000; active = well fitted inhibition curve with a large enough effect;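 note: plate controls were DMSO vehicle for no effect and reference drug for full effect; nearly all actives have a fitted effect of over 65% in size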
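Infected erythrocytes (Dd2, 0.3% parasitemia, 2.5% hematocrit final) are added to compound in RPMI-1640/Albumax II medium, grown 72 h at 37C in low oxygen, then lysed with saponin/Triton-X containing SYBR Green and read by fluorescence.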
An asterisk follows results filed as active; i = inactive; [ ] = another dose, or the depositor's remark. Potency is the fitted concentration of half-maximal effect.

SMILES	Pf Dd2 inh
CC(=O)N1CCc2c(sc3c2c(=O)n(-c2ccc(F)cc2)c(=O)n3Cc2cc(C)ccc2C)C1	-1%
CCn1cc(S(=O)(=O)c2ccc(C)cc2C)c(=O)c2cc(F)c(N3CCCCC3)cc21	11µM*
CC(C)n1cc(C(=O)N2C[C@@H](CN3CCOCC3)[C@@H](CO)C2)cn1	-8%
COc1ccc(F)cc1-c1ccc(C(=O)O)cc1	i
CN(C)c1ccc(-c2nc3ccc(Cl)cn3c2Nc2ccc3c(c2)OCCO3)cc1	i
O=C(Nc1ccccc1F)N1CCC(N2C(=O)C3(CCCCC3)C2c2ccccc2)CC1 (stereo unspecified)	i
O=S(=O)(c1ccc(F)cc1F)N1CCCC(Cn2c(C3CC3)nc3cccnc32)C1 (stereo unspecified)	i
O=C1NC(=NC2CCCCC2)C2(CCN([S+](=O)([O-])c3ccccc3)C2)N1c1cc(F)cc(F)c1 (stereo unspecified)	-28%
Cc1ccc(NC(=O)CSc2nc(-c3ccco3)cc(C(F)(F)F)n2)cc1C	-29%
Cc1cccc(-c2nc(Cn3c(-c4ccccc4)nc(C)c(CCO)c3=O)c(C)o2)c1	-3%
O=C(c1ccc(Br)s1)N(Cc1cccnc1)c1nc2ccc(F)cc2s1	2.5µM*
CCCNC(=O)CC1CCCN(c2cnn(CC3CC3)c(=O)c2)C1 (stereo unspecified)	-3%
CN(Cc1ccccc1)C(=O)c1ccc(CSc2nc3cccnc3n2Cc2ccccc2F)cc1	-18%
O=C(NCC1CCOCC1)C1c2ccccc2C(=O)N(Cc2ccccc2)C12CCCC2 (stereo unspecified)	-23%
Cc1noc(Cn2c(=O)c3cc4c(cc3n(CC(=O)Nc3ccc(C(C)C)cc3)c2=O)OCO4)n1	13µM*
OC1CC(c2cc(NCCCn3ccc4ccccc43)ncn2)C1 (stereo unspecified)	-18%
CC1=C[C@@H](CNC(=O)C(C)C)[C@H](C(C)C)C[C@H]1Cc1nc2ncccc2[nH]1	-3%[44.1 µM]
Cc1nc2c(C(=O)NC(C)c3ccccc3)cnn2c(C)c1Cc1ccccc1 (stereo unspecified)	8.9µM*
O=C(Cc1ccc2c(c1)OCO2)N1CCCn2nc(C(O)CO)cc2C1 (stereo unspecified)	-7%
CC(C(=O)NC1CC1)[C@@H]1CC[C@@]2(C)CC[C@H](NC(=O)Nc3cccc(F)c3)[C@@H](C)[C@@H]2[C@H]1O (stereo partly specified)	-24%
Cc1ccc(C(=O)N2CCC3(CCCN(C4CCOCC4)C3=O)C2)cc1F (stereo unspecified)	-11%
CC1(C)[C@H]2CC[C@@H](CNC(=O)c3cncc(Br)c3)[C@@H]1C2	-21%
CCN(C(=O)c1cc2c(Cl)nc3ccccc3c2s1)c1cccc(Cl)c1	10µM*
NCCCC(=O)N1CCC2(CC1)CN(C(=O)Cc1ccccc1)CCO2	5%
O=C(NC(=O)c1ccccc1)Nc1ccc(-n2nc(C(F)(F)F)cc2C(F)(F)F)cc1	-5%
SMILES	Pf Dd2 inh
COc1ccc(C)cc1NC(=O)c1ccc2c(c1)N(C)C1CCCN1C2=O (stereo unspecified)	i
O=C1Cc2c(-c3ccccc3)n[nH]c2CN1CCOc1ccccc1	-21%[44.1 µM]
Cc1ccc(C2=NC3(CCN(C(=O)Cc4ccccc4C)CC3)ON2)cc1	i
CN(Cc1cccnc1)c1nc2c(c(=O)[nH]1)CCN(Cc1ccc3[nH]ccc3c1)CC2	40%[5.79 µM]
CC(C)n1cnnc1CC1CCCN(C(=O)c2n[nH]c3ccccc23)C1 (stereo unspecified)	-3%
Cc1noc2c(NCCCn3ccnc3)cc(-c3ccc(Cl)cc3)nc12	4.5µM*
Cc1ccc(Cn2cc(S(=O)(=O)c3ccc(Cl)cc3)c(=O)c3cc4c(cc32)OCO4)cc1	-1%
COc1cccc([S+](=O)([O-])N2CCc3nc(C4CC4)nc(-c4ccc(Cl)cc4)c3CC2)c1	13µM*
COc1cccc(CN2C(=O)OC3(CCN(Cc4ccc(F)cc4)CC3)C2(C)c2cccnc2)c1 (stereo unspecified)	0.79µM*
COCCNC(=O)[C@@H]1C[C@H](Oc2cccnc2)CN1C(=O)Cc1c[nH]c2ccccc12	32%
Cc1cccc(NC(=O)Cn2ccn3nc(-c4ccccc4)c(CO)c3c2=O)c1C	i
O=C(C1COc2ccccc2O1)N1CCN(c2cc(-c3ccc(Cl)cc3)[nH]n2)CC1 (stereo unspecified)	i
Cc1cnc(C2CC2)n1C1CCCN(C(=O)C2CC2)C1 (stereo unspecified)	i
O=C(Cc1cccnc1)NCC(=O)N1CCCCCCNC(=O)CC1c1ccccc1 (stereo unspecified)	-1%
O=C(NCc1ccc(OC(F)(F)F)cc1)N1CCCC(Cn2cnc3cccnc32)C1 (stereo unspecified)	7.1µM*
C[C@@]1(O)CCN(C(=O)CCCS(N)(=O)=O)C[C@@H]1Cc1ccccc1	16%
COCCNC(=O)C[C@@H]1C[C@H]2O[C@H](CNCc3cnccc3Cl)[C@@H](O)[C@H]2O1	-23%[44.1 µM]
CCS(=O)(=O)N(C1CC1)C1CCOC2(CCN(C(=O)c3cc(F)ccc3F)CC2)C1 (stereo unspecified)	-3%
Cc1ccc(C)c(N2CCN(C(=O)c3ccc4c(=O)n(CCc5ccccc5)c(=O)[nH]c4c3)CC2)c1	-24%
Cn1cc(-c2cnc3[nH]cc(CC(=O)Nc4ccccc4Cl)c3c2)cn1	-19%[44.1 µM]
Cc1noc2c(NCCN3CCOCC3)cc(-c3ccc(Cl)cc3)nc12	-13%[44.1 µM]
CCOC(=O)C1=CN(CC(=O)Nc2cccc(Cl)c2)S(=O)(=O)N=C1C	-5%
CC(C)C1=NOC2(CCN(Cc3cccc4ccccc34)CC2)C1	-20%[44.1 µM]
Cc1ccc(-c2n[nH]c3c2C(c2cccs2)N(c2ccc(Cl)cc2)C3=O)cc1 (stereo unspecified)	11µM*
N#Cc1cccc(C(=O)N2CCCCCNC(=O)[C@@H]3CCC[C@@H]32)c1	8%
SMILES	Pf Dd2 inh
CCOc1cccc(C2c3c(-c4cc(C)ccc4O)n[nH]c3C(=O)N2Cc2ccco2)c1 (stereo unspecified)	10µM*
Cc1ncc(CO)c2c1Oc1nc(-c3ccccc3)nc(SCC(=O)Nc3cccc(C(F)(F)F)c3)c1C2	i
CN1c2cc(C(=O)NCc3ccccc3)ccc2C(=O)N2CCCCC21 (stereo unspecified)	i
Cc1ccc(C(=O)NC2CCN(c3cc(-c4ccc(F)cc4)[nH]n3)CC2)cc1C	i
O=C(NCCCN1CCCC1=O)c1ccc2c(c1)[nH]c(=O)n2C1CCC(O)CC1 (stereo unspecified)	16%
CN(C)CCNC(=O)c1cccc2c1CCN2C(=O)Nc1ccccc1	-18%
O=C1NCCCCCCN(Cc2cccc(OC(F)(F)F)c2)[C@H]2CCC[C@@H]12	7.1µM*
Cc1ccccc1Cn1c(SCc2ccc(C(=O)NCCc3ccccc3)cc2)nc2ccncc21	7.1µM*
CC(=O)c1cccc(NC(=O)c2sc3nc4c(cc3c2N)CCCC4)c1	25%
O=C([C@@H]1C[C@H](Oc2cccnc2)CN1C(=O)COc1ccc(F)cc1)N1CCCC1	13%
CCOC(=O)C1(Cc2ccc(OC)cc2)CCN(C(=O)c2cccc(Cl)c2)CC1	i
CC(C)N[C@H]1C[C@@H](Cc2cc(CO)on2)C1(C)C	-16%[44.1 µM]
O=C(NC1CCCN(c2cc(-c3ccc(F)cc3)[nH]n2)C1)c1cc2ccccc2[nH]1 (stereo unspecified)	-20%
COc1ccc(-c2cc(N3CCCN(C(=O)C4CCN(C(=O)c5ccccc5)CC4)CC3)n[nH]2)cc1	i
O=C(NCc1cccs1)C1CCc2nc(N3CCN(C(=O)C4CCC4)CC3)sc2C1 (stereo unspecified)	5µM*
COc1ccc(-c2nc(-c3nnn4c3COC(c3ccc(C)cc3)C4)no2)cn1 (stereo unspecified)	i
CN1CCCN(C[C@@H]2CN(S(C)(=O)=O)C[C@@H]2CO)CC1	-3%
